Screen size: about 31,000 sequences; about 1,400 (4.5%) were called active.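 How the source made its calls: active means median seed-adjusted z-score above 1 or below -1; inactive means the rest.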 This excerpt belongs to a sample that is enriched for actives.

The nature of this experiment: Novel Modifiers of Survival Motor Neuron (SMN) Protein: Gene Identification via Genome-wide siRNA Screen.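 Further: luminescence tracks full-length SMN protein made from the SMN2 reporter.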 Particulars: HEK293T SMN2-luciferase reporter, siRNA knockdown, 72 h; actives lie on both sides. Summed up:
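HEK293T cells stably carrying an SMN2 promoter/splicing cassette–luciferase reporter were reverse-transfected with 1 pmol siRNA per well (druggable-genome library, 3 siRNAs per gene) and grown 72 h at 37 °C. Luminescence, normalized to negative-control siRNA and log10-transformed, was scored as MAD.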
With GACUCAUACCAAUCACGAATT against JMJD1A, the median seed-adjusted z-score was 0.466 (inactive).

Turning to CUUUAACUGGGAUCACUGUTT against FOLR3, the median seed-adjusted z-score is 0 (inactive).

For GGUUGAAGAUGGUACUCCUTT against ADAMTS20, the median seed-adjusted z-score was 1.44 (active).

Turning to GAGACUGUGCAGAUGUAUATT against ANGPT1, the median seed-adjusted z-score was 0.289 (inactive).

Turning to CUCCCUCGGUUAUAAAGAUTT against SLC4A5, the median seed-adjusted z-score is 1.3 (active).

As for GGGAUUGAGUUAAAACUAUTT against SOX7, the median seed-adjusted z-score is -0.387 (inactive).

On to GGAUUAUUUCUGGUUCCUATT against ATP8A2, for which the median seed-adjusted z-score is 0 (inactive).

For the sequence UGAGGACACUUCUUGGAGATT against FOXE3, the median seed-adjusted z-score was -0.451 (inactive).

Turning to CUCUGAACAUCAACCCGGATT against DMRTB1, the median seed-adjusted z-score is -0.393 (inactive).

On to GGCCGUUACUGAUUGAGCUTT against CAPN7, for which the median seed-adjusted z-score is 0.125 (inactive).

Regarding GCAAGUCCACGUUCCUCAATT against GNA12, the median seed-adjusted z-score was 0.598 (inactive).

For the sequence GGAUGAUAGAGGAAUUGUATT against SKIV2L2, the median seed-adjusted z-score is 0.642 (inactive).

With GGAUUUUACAGGAUAUCUUTT against SPPL2A, the median seed-adjusted z-score is -0.358 (inactive).

As to AUCCUUAUUUGACACGAAATT against HOXC8, the median seed-adjusted z-score was -0.0285 (inactive).

For the sequence GGACUCACCAAAUAGAUCATT against ZNF818, the median seed-adjusted z-score is -0.223 (inactive).

For the sequence GCAUUUACUCGCUCUUCAATT against KCNK12, the median seed-adjusted z-score was 1.04 (active).

Turning to GCUGCUCUGUUGAUGCUUATT against POMT1, the median seed-adjusted z-score is 0.327 (inactive).

For GAGCUAUAGUAAUUGCUCUTT against MIF4GD, the median seed-adjusted z-score is 0.373 (inactive).

As for GGAUGGCCAUUGAAGGGAUTT against ECHDC2, the median seed-adjusted z-score is -0.0827 (inactive).

Turning to CAAUGUCCGUGAUCAUGAUTT against SARDH, the median seed-adjusted z-score is -0.195 (inactive).

Consider ACAAGAUGACCAACACUAATT against ARHGAP1, for which the median seed-adjusted z-score was -1.14 (active).

As to GGCUAUGACGGGAAGGAGATT against PTPN7, the median seed-adjusted z-score is -0.189 (inactive).

CAUGCACGGAGAGCCCAAATT against RPUSD3: the median seed-adjusted z-score is 0.303 (inactive).

Take GGAUAAUGAGUCGGAAGUATT against CNTN4: the median seed-adjusted z-score was -0.407 (inactive).

Turning to AAAUCUUCGUGAACUUGGATT against MMD, the median seed-adjusted z-score is 0.193 (inactive).

Take GACUAUUCCCUGCACCACATT against ABHD9: the median seed-adjusted z-score was 0.486 (inactive).

As to GAAGAGUGCUUGAAAUUUUTT against GFRA1, the median seed-adjusted z-score was 0.125 (inactive).

Regarding GAGUUAUACGAUCCAUGUATT against TXNL4A, the median seed-adjusted z-score was -0.42 (inactive).

As to CAAUAUGAAGGUCGAAUUATT against TPR, the median seed-adjusted z-score was -1.03 (active).

On to CCUUGAUCCUCGACUGUAATT against COL5A1, for which the median seed-adjusted z-score was -0.00475 (inactive).

On to GCUGGUACCCUGGAGGAAATT against GNRH2, for which the median seed-adjusted z-score was 1.13 (active).

In the case of GAAUUAGAGUUGAGGGUAATT against MYBPC1, the median seed-adjusted z-score is 0.295 (inactive).

Consider CCUCAUGACUUCGCAAAUATT against COPB1, for which the median seed-adjusted z-score was -0.839 (inactive).

On to GAAGGGUUAUCGUCGGGAATT against SLC6A6, for which the median seed-adjusted z-score is 0.0448 (inactive).

Consider GGAGAACUACCAGAACCUUTT against ZNF74, for which the median seed-adjusted z-score was 1.17 (active).

Consider GCAUACGCAGGAUCCUGGATT against KRT34, for which the median seed-adjusted z-score is 0.124 (inactive).

As to CACUGACUAUUAUCAUUCATT against WHSC1L1, the median seed-adjusted z-score is -0.283 (inactive).

As to GCUCAAAUUGUUUUGCGUUTT against AKR1D1, the median seed-adjusted z-score was 0.211 (inactive).

As to GACUUUGACAAAGCGAUUATT against SPTAN1, the median seed-adjusted z-score was -0.233 (inactive).

For GCUUUGCAGUGAAUAUCGATT against SPINK5, the median seed-adjusted z-score is 0.26 (inactive).

Regarding UGAGAGCCCUAUUCCAGUATT against UBASH3A, the median seed-adjusted z-score was -1.1 (active).

As for GGGAAGCCGCCUAUACCAATT against TK1, the median seed-adjusted z-score was -0.0562 (inactive).

GCGAGUGUCUUGAAGUAUATT against PLAA: the median seed-adjusted z-score was -0.192 (inactive).

As for GAAAUACCCUAUUACCAAATT against MED26, the median seed-adjusted z-score was -1.86 (active).

Consider CAGUCGUUGCUGUCAAAAATT against RGS9, for which the median seed-adjusted z-score is 0.0665 (inactive).

With GCCUUAAGAUCUCGGCGUATT against PTPRK, the median seed-adjusted z-score is 0 (inactive).

For the sequence CAGCUGCAAUUCUAGCUAATT against RETSAT, the median seed-adjusted z-score is -1.7 (active).

As for GGAAUGUGCUGGUCGGAGATT against TIE1, the median seed-adjusted z-score is 0.0629 (inactive).

As for GGACCAAGCCCUAAAGGAATT against 4-Sep, the median seed-adjusted z-score is -0.0124 (inactive).

As to GGAUGCUUCUGAAUAGAAATT against BIRC7, the median seed-adjusted z-score is -1.44 (active).

Take GCUGUAACCUCUUCAUCUATT against BRUNOL6: the median seed-adjusted z-score was -0.542 (inactive).

With CUUCAUCUUUUACACCAUUTT against SLC35B2, the median seed-adjusted z-score was -0.313 (inactive).

For CAUAACCACUUUAAAGUCATT against GAB1, the median seed-adjusted z-score was 0.373 (inactive).

Consider CAACCUAUCAUAUCUGUUUTT against SLC22A16, for which the median seed-adjusted z-score is 0.0878 (inactive).

Turning to GGAGCGAAAUGUUCAGGUUTT against PSPH, the median seed-adjusted z-score was -0.518 (inactive).

For the sequence AACUCGCUGUUGUACCUGATT against CPSF1, the median seed-adjusted z-score was 3.29 (active).

As to UGCACGAUCUUCUACCCAATT against TKTL1, the median seed-adjusted z-score was -0.495 (inactive).

With GAGCAGAUCGAGAUCAAAATT against EVI5L, the median seed-adjusted z-score was 0.0497 (inactive).

CAGUGAAGAUAAAAUUCAATT against CRIP3: the median seed-adjusted z-score was 1.7 (active).

As for CGAGUGCACUGCUGCCUAUTT against 5-Sep, the median seed-adjusted z-score is -0.0749 (inactive).

GCAUCGGCAUCUUCACGCUTT against FZD5: the median seed-adjusted z-score is -0.129 (inactive).

Consider CCAUCAAACUUGCAUCCCUTT against ISX, for which the median seed-adjusted z-score is 1.99 (active).

For GGAUGACGGUGUCUACUCATT against CLCA1, the median seed-adjusted z-score was 0.015 (inactive).

GCAGCAUUAUAGUCGUAUUTT against PRSS7: the median seed-adjusted z-score was 0.0614 (inactive).

As for GGAUUUGAGGGAAAACGCATT against FMO2, the median seed-adjusted z-score was -0.265 (inactive).

Consider GUACGUUGUAUGUUAAACATT against SLC12A2, for which the median seed-adjusted z-score was -0.4 (inactive).

With GGAAGAAAAUAGUGCUGCATT against BARX1, the median seed-adjusted z-score is 1.63 (active).

As for CCUUCGACCUCAAGAGACATT against OVOL1, the median seed-adjusted z-score is -0.0414 (inactive).

On to GGGUUUUGCUGACAGCUCATT against ZNF48, for which the median seed-adjusted z-score was -0.116 (inactive).

These data come from PubChem BioAssay AID1347426 (Functional Genomics Laboratory (NCATS/FGL), 2020).
